Results from PubChem BioAssay AID1861 (The Scripps Research Institute Molecular Screening Center, 2009).
Among all 290,000 compounds or so, about 3,100 (1.1%) were called active. The sample holds actives, similar compounds and a random draw of the others, so the mix is not that of the screen. Unmarked numbers belong to inactive results. No stated cut-off is given here; in the data, active means inhibition above about 16% (passing the limit was not always enough); inactive means the rest.

Each molecule was assayed against Neuropeptides B/W receptor type 1 (Homo sapiens) (UniProt P48145) (assay: blockers of human neuropeptide B/W receptor 1 – cell-based, fluorescence, single concentration, primary screen (AID 1861;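 further: cells stimulated with the agonist NPW; 0% = agonist with vehicle and 100% = vehicle without agonist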)). Conditions: GPR7-expressing cells, fluorescence antagonist assay; at 4.4 µM; active compounds read high.
Neuropeptides B/W receptor type 1 (Homo sapiens), sequence (P48145 whole entry, looked up): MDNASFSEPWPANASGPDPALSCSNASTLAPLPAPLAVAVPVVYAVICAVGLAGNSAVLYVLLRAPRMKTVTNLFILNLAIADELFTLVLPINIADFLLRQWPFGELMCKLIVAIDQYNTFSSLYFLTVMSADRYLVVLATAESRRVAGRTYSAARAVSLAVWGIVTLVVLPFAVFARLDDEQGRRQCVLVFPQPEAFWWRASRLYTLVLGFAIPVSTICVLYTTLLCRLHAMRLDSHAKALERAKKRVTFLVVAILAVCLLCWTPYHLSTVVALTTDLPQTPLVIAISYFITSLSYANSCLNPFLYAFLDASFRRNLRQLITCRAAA
CC(=O)Nc1ccc(NC(=O)CSc2nnnn2-c2ccccc2F)cc1 was tested, and the inhibition was -7.45%. Molecule Cc1ccc(CNCc2ccc3c(c2)OCO3)c(C)c1 has an inhibition of -3.64%. Work on O=C(COC(=O)c1ccc(F)cc1)NCCCc1ccccc1 yielded an inhibition of 12.2%. Cc1cccc(-n2c(SCC(=O)Nc3cccc(S(=O)(=O)NC4=NCCCCC4)c3)nc3ccccc3c2=O)c1C was tested, and the inhibition was 27.4% (active). Work on COCCN1C(=O)C(=O)/C(=C(/O)c2ccc(S(=O)(=O)N3CCCCC3)cc2)C1c1ccc(OC)c(OC)c1 (centres undefined) yielded an inhibition of -6.88%. O=C(CSc1nnc(-c2ccco2)o1)NCC(=O)c1ccccc1 was tested, and the inhibition was 37.5% (active). Molecule Cc1cc(-c2n[nH]c(=S)n2/N=C/C(Br)=C/c2ccccc2)n[nH]1 has an inhibition of 4.93%. Cc1cccc(NS(=O)(=O)c2ccc([N+](=O)[O-])cc2)n1 gave an inhibition of 17.4%. In the case of Cc1cccc(-c2nc3ccc(C(=O)NCCN4CCN(C)CC4)cc3nc2-c2cccc(C)c2)c1, the inhibition is reported as 31.6% (active). Work on CC(=O)N1CCCc2cc(S(=O)(=O)N3CCCC(C(=O)NCc4ccc(Cl)cc4)C3)ccc21 (centres undefined) yielded an inhibition of 0.31%. CSc1ccccc1NC(=O)CN(C)CC(=O)Nc1cccc(Br)c1 was tested, and the inhibition was 3.51%. For O=[N+]([O-])c1cccc(/C=N/Nc2ncc(Br)cn2)c1, the inhibition was -6.1%. CS(=O)(=O)Nc1ccc(C2=NN(S(C)(=O)=O)C(c3cccs3)C2)cc1 (centres undefined) gave an inhibition of -8.38%. CC1CCN(S(=O)(=O)c2ccc(S(=O)(=O)NCc3cccnc3)cc2)CC1 was tested, and the inhibition was -1.72%. Work on COc1ccc(C(=O)N2CCCC(C(=O)c3ccccc3OC)C2)cc1OC (centres undefined) yielded an inhibition of -2.49%. O=S1(=O)CCO[C@H]2Cc3ccccc3[C@H]2N1Cc1ccccc1 showed an inhibition of -8.66%. Work on Nc1ccn(C2CC(O)C(CO)O2)c(=O)n1 (centres undefined) yielded an inhibition of -7.05%. Work on CSc1ccccc1NC(=O)CN(C)CC(=O)Nc1ccc(Cl)cc1[N+](=O)[O-] yielded an inhibition of 12.5%. Cc1ccc(SCc2c(C(=O)N/N=C/c3cccnc3)nnn2-c2nonc2N)cc1 gave an inhibition of -12%. O=C(Cc1ccccn1)c1ccc(O)cc1O was tested, and the inhibition was 1.18%. Molecule Cc1cc(C)cc(OCC(=O)NC(C)c2ccccc2)c1 (centres undefined) has an inhibition of -3.54%. With CCOCCCNC(=O)C(NC(=O)CNC(=O)c1ccccc1)c1ccc(OC)cc1 (centres undefined) the inhibition was -6.22%. For COC(=O)c1ccc(CN2CCCC(C(=O)Nc3cccc(-n4cnnn4)c3)C2)cc1 (centres undefined), the inhibition was -3.8%. Cc1cccc2c1N(CC(=O)OC(C)C)C(=O)C2=O was tested, and the inhibition was -5.53%. CCOC(=O)C1=C(C)NC(SC)=NC1c1ccccc1 (centres undefined) showed an inhibition of -17%. In the case of COc1cc(NC(=O)CN2C(=O)NC(C)(c3ccc(OC(F)F)cc3)C2=O)cc(OC)c1OC (centres undefined), the inhibition is reported as 25.8% (active). For COc1ccccc1N(C(=O)Cn1nnc2ccccc21)C(C(=O)NCc1ccco1)c1ccc(C)o1 (centres undefined), the inhibition was 27% (active). O=[N+]([O-])c1ccccc1S(=O)(=O)Nc1cccc2cccnc12 gave an inhibition of -12.1%. O=c1cc(CSc2ccccn2)nc(N2CCN(c3ccccc3)CC2)[nH]1 gave an inhibition of -6.4%. CCOc1ccc(Cn2nnc(C(=O)Nc3ccc(OC)cc3OC)c2N)cc1 showed an inhibition of 17.7%. In the case of CCOc1ccc(C(=O)NC(=S)Nc2ccc(N3CCOCC3)c(Cl)c2)cc1[N+](=O)[O-], the inhibition is reported as 21% (active). N=C1C(c2nc3ccccc3s2)=C(O)CN1NC(=O)c1ccc([N+](=O)[O-])cc1 was tested, and the inhibition was 2.09%. In the case of S=C(NCCc1ccccc1)Nc1ccccc1, the inhibition is reported as 21.5% (active). COc1cccc(/C=C(/CC(=O)Nc2ccc(N3CCOCC3)cc2)c2nc3ccccc3s2)c1 gave an inhibition of -6.54%. Nc1nc(NCc2ccccc2)n(-c2ccccc2)n1 showed an inhibition of -7.72%. In the case of O=C(N/N=C/c1ccccc1O)C1CCCC1, the inhibition is reported as -6.49%. In the case of CCC(=O)Nc1ccc(S(=O)(=O)Nc2c(NC)c3ccccc3oc2=O)cc1, the inhibition is reported as -6.83%. With Cc1ccc(CN2CCNC(=O)C2CC(=O)NCc2csc(C(C)C)n2)cc1 (centres undefined) the inhibition was 7.42%. COCCN(Cc1cc2cc3c(cc2nc1Cl)OCO3)C(=O)c1cccc(C)c1 was tested, and the inhibition was 21.6% (active). For COc1ccccc1C1C2=C(COC2=O)Nc2cc3c(cc21)OCO3 (centres undefined), the inhibition was 3.72%. Cc1c(CCC(=O)N[C@@H](CC(C)C)C(=O)O)c(=O)oc2c(C)c3oc4c(c3cc12)CCCC4 showed an inhibition of -11.3%. Fc1ccc(-c2ccc(-c3nn4c(-c5ccco5)nnc4s3)o2)cc1 was tested, and the inhibition was 29% (active). Molecule Cc1cccc(N2CCN(C(=O)COCc3cc(-c4ccc5c(c4)OCO5)on3)CC2)c1C has an inhibition of 14%. For O=C(Nc1cccc(Cl)c1)c1cc([N+](=O)[O-])ccc1N1CCN(CCO)CC1, the inhibition was 6.31%. CCOc1cc2[nH]c(=S)n(Cc3ccc(C(=O)N4CCN(C)CC4)cc3)c(=O)c2cc1OCC was tested, and the inhibition was 2.37%. With O=C(Nc1ccc2ccccc2c1)Nc1ccc2snnc2c1 the inhibition was 31.3% (active). C=CCSc1nnc(NC(=O)c2ccc(NC(C)=O)cc2)s1 was tested, and the inhibition was -10.1%. In the case of COc1ccc(C)cc1NC(=O)Nc1ccccc1SC, the inhibition is reported as -7.07%. In the case of CC(=O)Oc1ccc2c(=O)oc(-c3ccc([N+](=O)[O-])cc3)nc2c1, the inhibition is reported as -20.8%. In the case of COCCn1nnnc1C(c1cc2ccc(OC)cc2[nH]c1=O)N1CCc2ccccc2C1 (centres undefined), the inhibition is reported as 17.6%. In the case of COc1ccc(C(=O)CSc2nnc(COc3ccccc3)n2Cc2ccco2)cc1, the inhibition is reported as 42.3% (active). In the case of COc1ccc(C2(C)NC(=O)N(CC(=O)c3ccc4c(c3)OCO4)C2=O)cc1 (centres undefined), the inhibition is reported as 0.08%. In the case of CS(=O)(=O)Nc1cccc(C2=NN(C(=O)c3cccc(F)c3)C(c3cccs3)C2)c1 (centres undefined), the inhibition is reported as 19.9%. In the case of Clc1cccc(Cl)c1OCCOCCNCc1ccccc1, the inhibition is reported as -2.47%. In the case of Cc1ccnc(N2C(=O)c3ccccc3C2Nc2ccc3c(c2)OCCO3)c1 (centres undefined), the inhibition is reported as -8.69%. With CCN(CC)CCCNC(=O)CCn1nc(-c2ccc(Cl)cc2)ccc1=O the inhibition was 11%. Molecule COc1ccc(/C=N/NC(=O)C2CC2)c(OC)c1OC has an inhibition of -4.35%. CC1CC(=O)N(CC(=O)Nc2cccc(Cl)c2)c2ccccc2S1(=O)=O (centres undefined) showed an inhibition of 0.41%. O=C(Nc1ccccc1Cl)Nn1cnnc1 was tested, and the inhibition was -16.3%. Work on COc1ccc(C(=O)NC(C)c2nccs2)cc1OC1CCN(C(C)C)CC1 (centres undefined) yielded an inhibition of -9.73%. For O=C(CC(O)(C(F)(F)F)C(F)(F)F)Nc1ccc(Cl)c(Cl)c1, the inhibition was 28.9% (active). In the case of CCCCCCn1c(CN2CCCCC2)nc2c1c(=O)n(C)c(=O)n2C, the inhibition is reported as 0.86%. For Cc1cc(-c2ccc(S(=O)(=O)N3CCc4ccccc4C3)s2)on1, the inhibition was 1.59%. Work on O=S(=O)(Nc1ccc2[nH]ncc2c1)c1ccccc1Cl yielded an inhibition of 6.14%. With CC(C)(C)NCc1cc(Br)ccc1OC1CCCC1 the inhibition was 22.3% (active). Clc1ccc(-c2cc(C3CCNCC3)[nH]n2)c(Cl)c1 was tested, and the inhibition was 28.3% (active). For O=C(COc1ccccc1)NCc1ccc2c(c1)OCO2, the inhibition was 26% (active). COc1ccccc1N1CCN(c2ccc([N+](=O)[O-])nc2)CC1 was tested, and the inhibition was -2.36%. For COc1ccc(OC)c(NC(=O)CN(C)CCOc2ccc(Br)cc2)c1, the inhibition was 17.7%. For CCN(CC)CCOCCOc1ccc(Cl)c2ccccc12, the inhibition was 27.1% (active). COc1cccc(N2CCN(c3ccc4nnc(CCC(=O)N5CCN(C)CC5)n4n3)CC2)c1 showed an inhibition of -14.2%. Work on COc1ccc(N(CC(=O)NCc2ccc(F)cc2)C(=O)CCC(=O)Nc2nccs2)cc1 yielded an inhibition of 1.89%. COc1cccc(CNS(=O)(=O)c2ccc3c(c2)CC(C)N3C(=O)C2CCC2)c1 (centres undefined) gave an inhibition of 17.9%. Molecule Oc1ccccc1N1CCN(c2ncnc3sc(-c4ccccc4)cc23)CC1 has an inhibition of -12.8%. CC1CCCCN1CC(=O)NCc1ccc2c(c1)OCO2 (centres undefined) was tested, and the inhibition was -3.99%. Work on CC(C(=O)NC1CCS(=O)(=O)C1)N1C(=O)/C(=C/c2ccc(Cl)cc2)SC1=S (centres undefined) yielded an inhibition of 14.5%. Work on CCOc1ccc2nc(N(CCCN(C)C)C(=O)c3ccc(C(=O)c4ccccc4)cc3)sc2c1 yielded an inhibition of 6.16%. For N#Cc1ccc(CSc2ncccn2)cc1, the inhibition was 3.62%. Work on Cc1nn(C)c(Oc2ccccc2)c1[N+](=O)[O-] yielded an inhibition of -4.53%. In the case of Cc1ccc(F)c(NC(=O)CCOc2ccccc2C)c1, the inhibition is reported as -9.71%. With COc1ccc(N=C2SC(C(=O)Nc3ccc(F)cc3)CC(=O)N2C)cc1 (centres undefined) the inhibition was 26.4% (active). Cc1cccc(NC(=O)COC(=O)CCc2ccccc2)c1C was tested, and the inhibition was -16.3%. Cc1ccc(S(=O)(=O)N(CC(O)CN2CCCCC2)c2cccc([N+](=O)[O-])c2)cc1 (centres undefined) showed an inhibition of -4.51%. Work on Cc1cc(=O)oc2c(C)c(OCC(=O)NCCc3ccc(S(N)(=O)=O)cc3)ccc12 yielded an inhibition of 9.11%. O=[N+]([O-])/C=C/c1ccc2c(ccn2Cc2ccccc2)c1 was tested, and the inhibition was 50.9% (active). Work on CCCCNC(=O)CSc1nc2ccc(NC(=O)CSc3nnc(COc4ccccc4C)n3C)cc2s1 yielded an inhibition of 8.43%. With O=C(NCCNc1ccc([N+](=O)[O-])cc1Cl)c1ccccc1F the inhibition was 33.5% (active). COc1ccc(C(=O)CCC(=O)Nc2cccnc2)c(OC)c1 gave an inhibition of 2.52%. For CCOC(=O)N1CCN(C(=O)C(C)NC(=O)c2ccco2)CC1 (centres undefined), the inhibition was -2.9%. With Cc1cnc(CN(C)C(=O)C2CCC(=O)N(CCc3cccc(F)c3)C2)[nH]1 (centres undefined) the inhibition was -18.8%. COc1cc(CNC2CCCCC2)c(Br)cc1OC1CCCC1 showed an inhibition of -7.35%. For CN(c1ccccc1)S(=O)(=O)c1ccc(C(=O)NCCc2ccccc2)cc1, the inhibition was 23.9% (active). CCn1c(SCC(=O)Nc2ccc3c(c2)OCCO3)nnc1-c1ccncc1 showed an inhibition of -4.19%. With CC1CN(C(=O)CCC(=O)NC2CCN(Cc3ccccc3)CC2)c2ccccc2O1 (centres undefined) the inhibition was -0.83%.
